aDG glyco up: alpha-DG glycosylation activation. 360,000 tested, 0.22% active. AID 624168. Pro5-aDG cells, alpha-DG glycosylation AlphaScreen (IIH6); 0% Pro5, 100% B10-LARGE cell signal. activation, % at 10 µM;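 active means activation of at least 8% versus controls, or a plate z-score of at least 8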;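 further: Pro5 are CHO cells carrying HIG-tagged alpha-DG that lacks glycosylation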
DYRK1A inh: Dyrk1A (rat) kinase inhibition; Q63470; ADP-Glo luminescence, NFATc1 peptide; inhibition, % at 12.5 µM; 310,000 tested, 0.43% active; in the data active means inhibition above about 50%;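 further: plate controls were vehicle with enzyme for no effect and no enzyme for full effect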
HSF1 inhib: HSF1 inhibition. NIH3T3-HGL HSE-luciferase, MG132-induced, luminescence 8 h; hits give low values. activity change, negative = inhibition, % at 7.5 µM (by protocol). 300,000 tested, 0.77% active. AID 2098;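 active means more than half of replicate wells show activity change below -50%, luminescence cut by over half; inconclusive means some wells, but at most half, below -50%; inactive means no replicate well below -50%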;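 further: luciferase reports HSF-1 transcriptional activity via heat shock element; 0% = median of DMSO wells and -100% = zero luminescence signal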
HSF-1 act: increases HSF-1 driven luciferase reporter signal | AID 504408 | 300,000 tested, 1.7% active | activation, % at 9 µM | NIH3T3-HGL HSF-1 luciferase reporter, MG132, 8 h; 100% = twice DMSO control signal;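 active means mean replicate activation of at least 50% with a set share of replicates each reaching 50%; inconclusive means only one of those two conditions met; inactive means mean below 50% and too few replicates reaching it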;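 further: 0% = median of the neutral control wells and 100% = twice that signal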
NPR2 activator: GC-B (human) receptor activation. P20594. HEK293-GC-B cells, CNP EC30, cGMP TR-FRET; 0% at EC30 CNP, 100% saturating CNP. activation, % at 10 µM. 370,000 tested, 0.11% active;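 active means activation at 10 µM reaching about 35% in either raw or pattern-adjusted values, limit read from the data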
GC-A act: GC-A (human) enzyme activation; P16066; HEK293 GC-A cells, cGMP TR-FRET, EC30 ANP; 0% at EC30 ANP, 100% saturating ANP; activation, % at 10 µM; 370,000 tested, 0.14% active; AID 1671463; in the data active means activation above about 40%
* = called active by the depositor; ? = inconclusive; / = no result given. Only some compounds are listed: those with a hit (about 2.5% of all), similar ones and a draw of the others.

SMILES	aDG glyco up	DYRK1A inh	HSF1 inhib	HSF-1 act	NPR2 activator	GC-A act
O=C(c1ccccc1)c1ccc(Cn2cc(-c3ccccc3)nn2)cc1	4.5*	-1.6	21.5	16.8	7.6	-2.2
Cc1cc(-c2ccc(C(C)C)c(S(=O)(=O)NCCN3CCC(C)CC3)c2)on1	0.2	/	15.0	66.7*	1.0	-1.6
CCCCC1(Cc2ccc(OC)c([N+](=O)[O-])c2)C(=O)N(c2ccccc2)N(c2ccccc2)C1=O	-0.1	0.4	-0.6	4.1	-24.8	-37.0
CC(=O)OC(C)CS(=O)(=O)c1ccccc1 (stereo unspecified)	0.0	5.0	-0.8	-16.5	1.9	1.0
CCOc1ccc2nc(NC(=O)C3=NNC(=O)CC3)sc2c1	1.3	1.0	6.8	8.2	-5.0	0.9
Cc1ccc(NC(=O)c2cnccn2)cc1S(=O)(=O)N1CCCCCC1	-0.2	-9.1	/	/	0.0	-4.0
CC(C)c1nc(CNC(=O)CC2C(=O)NCCN2Cc2ccc(F)cc2Cl)cs1 (stereo unspecified)	0.1	10.3	4.9	11.3	-5.7	-3.8
C(=N\Nc1nc2ccccc2s1)/c1ccco1	0.4	/	40.6	65.5*	-7.6	4.1
O=C(O)c1cccc(Nc2ccnc(Nc3cccc(C(=O)O)c3)n2)c1	0.3	7.2	-54.5*	-60.3	-0.6	5.7
COC(=O)COc1ccc2cc(-c3ccc(OC)cc3)c(=O)oc2c1	-0.1	2.9	-8.9	-22.4	22.1	34.8
CCn1c(C)c(/C=N/Nc2nc3ccccc3s2)c2ccccc21	0.2	-2.3	14.2	53.2*	-6.0	-8.3
COC(=O)COc1ccc2cc(-c3ccccc3)c(=O)oc2c1	-0.7	-6.1	2.0	15.2	11.1	43.0*
S=C(Nc1ccc2nsnc2c1)NC1CCCCC1	3.7	22.9	30.7	82.1*	-1.8	4.0
COCCn1c(SCC(=O)Nc2cc(C)cc(C)c2)nnc1C(C)C	0.0	-14.4	-4.3	4.9	-4.3	-1.2
CSc1ncccc1C(=O)OCC(=O)c1ccccc1Br	0.2	/	6.8	54.0*	-6.4	29.4
CC(=O)Nc1cc[n+](C(C)C(=O)c2ccc(Br)cc2)cc1 (stereo unspecified)	-0.1	/	-0.5	-10.4	-0.1	0.1
Cc1cc(/C(N)=N/OC(=O)c2ccc(Cl)cc2)no1	0.0	10.0	31.7	63.9*	1.0	5.3
CCCSc1nsc(NC(=O)CCC)n1	0.2	2.8	25.4	?	-1.6	0.7
O=[N+]([O-])c1cc(-c2ncccn2)c([N+](=O)[O-])s1	-0.3	-5.1	95.3	97.4*	4.7	27.7
Cc1cc(C(=O)NC2CCCN(Cc3ccc(Cl)cc3)C2)n(C)n1 (stereo unspecified)	-0.2	2.5	-85.3*	-88.6	0.0	-2.9
O=C(COC(=O)c1ccc2c(c1)OCO2)Nc1cccc(F)c1	-0.1	/	/	/	1.9	1.2
CN(C)C(=S)Nc1nc2ccccc2s1	-0.5	20.5	45.2	82.7*	6.1	10.0
O=C(CCc1nc(-c2cccs2)no1)NCc1ccc(F)cc1Cl	-0.1	-4.1	-85.5*	-88.4	4.1	0.4
COc1ccc(N(CC(=O)N/N=C/c2cc3ccc(OC)cc3nc2Cl)S(=O)(=O)c2ccccc2)cc1	/	/	28.8	59.3*	/	/
CN(Cc1ccccc1)CC(O)COc1ccc(CNCc2cccnc2)cc1 (stereo unspecified)	-0.1	/	1.9	-4.9	-3.4	3.0
SMILES	aDG glyco up	DYRK1A inh	HSF1 inhib	HSF-1 act	NPR2 activator	GC-A act
CCCCn1nc2cc(C(=O)NCc3ccc4c(c3)OCO4)ccc2c1OCC	0.1	2.1	-10.9	8.6	3.5	-4.3
Cc1ccc(CNC(=O)CCc2nc(-c3cccs3)no2)cc1	0.3	-0.8	3.3	-1.6	0.9	-2.1
CCc1cc2c(nc1CC)CCCN2C	/	/	/	/	7.2	6.4
COc1ccc(C(=O)NCc2nnc(SCC(=O)N3CCC(C)CC3)o2)cc1OC	0.3	1.6	-66.8*	-74.5	3.0	-4.2
N#CCCn1nnc(-c2ccccc2F)n1	0.4	8.2	-62.9*	-71.0	4.1	1.6
Cc1cc(C)c(C(=O)c2cccs2)c(C)c1	3.7	3.8	/	/	0.7	-0.3
CCCCn1c(N)c(N(CC(C)C)C(=O)c2cccc(S(=O)(=O)N3CCCCC3)c2)c(=O)[nH]c1=O	-0.1	3.4	-71.0*	-77.1	-2.1	-1.5
C[C@@]12C(=O)N(CCc3c[nH]c4ccccc34)CC(=O)N1[C@H]1c3ccccc3OC[C@@H]1[C@@H]2c1ccccc1	0.0	-2.1	/	/	-9.8	-12.5
COc1ccc(-c2nnc(SCC(=O)/C(C#N)=C(\C)N)o2)cc1	0.0	4.8	62.9	80.7*	5.0	-2.0
COCCNC(=O)C1CC(=O)N(C2CCCCC2)C1 (stereo unspecified)	0.0	4.5	15.0	55.4*	3.3	9.4
CCn1cnc2sc(C(=O)Nc3ccc4c(c3)OCO4)c(C)c2c1=O	-0.1	18.9	33.3	67.0*	-0.7	4.7
COc1ccc(NS(=O)(=O)c2ccc(O)c(C(=O)OCC(=O)N3CCCCC3)c2)cc1	-0.1	1.0	/	/	1.9	1.2
COC(=O)c1nn(-c2ccccc2)c(Sc2ccc(C)cc2)c1/C=N/O	0.0	11.0	/	/	-9.3	56.3*
COc1ccc(NC(=O)NNC(=O)c2cc3occc3n2C)c(OC)c1	-0.3	6.8	82.4	133.3*	4.1	-0.7
O=C(O)/C=C/C(=O)c1ccc2c(c1)CCc1ccccc1-2	1.5	-4.6	146.0	175.2*	3.6	4.6
COc1cc(CNc2ccc3[nH]c(=O)[nH]c3c2)ccc1OCc1ccccc1C	0.1	2.4	6.5	17.0	-11.2	-6.4
COc1ccc(-c2nc(CNS(=O)(=O)c3ccc(OC)c(OC)c3)cs2)cc1	0.0	-0.7	-62.6*	-70.4	-2.4	-4.3
COCCn1c(SCc2ccc(C)cc2)nc2c1c(=O)[nH]c(=O)n2C	-0.1	/	2.2	9.3	-2.0	-5.4
O=C(CC1C(=O)NCCN1Cc1ccc(Cl)c(F)c1)NCC1CCOCC1 (stereo unspecified)	0.0	2.2	0.8	0.8	3.9	-3.2
CCOC(=O)c1c(N)nn(C(=O)CC)c1-c1ccccc1	0.2	4.4	-7.8	9.9	-3.8	-5.3
COc1ccccc1NC(=S)N(Cc1ccco1)Cc1cc2cccc(C)c2[nH]c1=O	-0.2	6.6	59.7	118.8*	3.3	2.1
COc1ccc(NC(=O)CSc2nccn2C)cc1S(N)(=O)=O	0.3	2.8	-19.5	-30.4	3.3	6.4
O=C(NCc1nc2ccccc2[nH]1)c1ccc(S(=O)(=O)N2CCCC2)cc1	-0.1	/	-5.4	-3.2	0.7	-0.3
O=[N+]([O-])c1ccc(CSc2nc3ccccc3o2)cc1	-0.2	-5.1	91.7	116.9*	-6.7	4.2
CC1CN(c2ccc([N+](=O)[O-])c(NCCOc3ccccc3)c2)CCN1 (stereo unspecified)	0.6	-6.7	15.3	9.5	22.1	43.5*
